This is a sample that favours compounds with a hit; in the whole collection about 7.3% have one here.
HCMV antiviral – qHTS Assay for inhibitors of the human cytomegalovirus (HCMV); AID 1259415, 2018; HFF cells, HCMV-luciferase reporter, 72 h; active compounds read low; activity change, negative = inhibition, % at 57.5 µM; hit rate 4.5% among 410,000; in the data active = activity change below about -60%; inconclusive = no clear call, values can overlap the other calls; inactive = above about -39%
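Human foreskin fibroblasts infected with luciferase-reporter HCMV at MOI 1 PFU/cell, compounds at two doses. Luciferase measured 72 h post infection; normalized to buffer-only basal and Salinomycin (10uM) controls.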
AmpC no deterg – qHTS Inhibitors of AmpC Beta-Lactamase (assay without detergent); P00811; AmpC nitrocefin hydrolysis, absorbance 480 nm, 0.0001% Triton; Potency, µM (highest dose often 57.1 µM), actives largely listed as inhibitors; hit rate 0.52% among 330,000; note: nearly all actives have a fitted effect of over 20% in size
Target sequence (P00811 whole entry, looked up): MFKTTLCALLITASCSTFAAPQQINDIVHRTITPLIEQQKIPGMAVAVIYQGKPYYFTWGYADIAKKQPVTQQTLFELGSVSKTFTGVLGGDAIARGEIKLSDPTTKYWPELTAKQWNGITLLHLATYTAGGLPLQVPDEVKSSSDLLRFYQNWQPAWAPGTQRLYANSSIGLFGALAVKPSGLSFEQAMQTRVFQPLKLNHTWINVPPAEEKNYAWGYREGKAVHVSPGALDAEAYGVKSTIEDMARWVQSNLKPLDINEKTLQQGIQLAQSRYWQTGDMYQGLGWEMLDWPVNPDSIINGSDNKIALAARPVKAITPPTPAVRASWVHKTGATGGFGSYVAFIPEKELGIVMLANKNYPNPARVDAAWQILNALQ
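20 mM phosphate pH 7.0 + 0.01% (detergent screen) or 0.0001% Triton X-100; 5.3 nM AmpC reagent; cpd preinc 15 min RT; nitrocefin (800 uM stock) to start; A480 q20 s × 4 min; Activity was normalised to no-enzyme and no-compound control wells.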
AmpC detergent – qHTS Inhibitors of AmpC Beta-Lactamase (assay with detergent); AmpC hydrolysis of nitrocefin, absorbance 480 nm, 0.01% Triton; Potency, µM (highest dose often 114 µM), actives largely listed as inhibitors; hit rate 0.041% among 370,000; note: nearly all actives have a fitted effect of over 25% in size
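AmpC (5.3 nM in the dispensed reagent) in 20 mM phosphate pH 7.0 with 0.01% (detergent screen) or 0.0001% Triton X-100 was preincubated with compounds for 15 min at room temperature. Nitrocefin was then added from an 800 uM solution, and hydrolysis was followed at 480 nm.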
FMDV inh – High Throughput Screening for Foot and Mouth Disease Virus Antivirals; FMDV antiviral cell-based qHTS; hit rate 1.2% among 410,000; Potency, µM (top dose mostly 57.9 µM), most hits filed as inhibitors; calls by dose curve; tested in HEK293T cells; note: read-out not given here; nearly all actives have a fitted effect of over 45% in size
HCV inhibitor – qHTS Assay for Inhibitors of Hepatitis C Virus (HCV). Huh7.5.1 HCVcc-Cre infection, luciferase reporter, 44 h. Potency, µM (titrated, usually from 41.8 µM), actives largely listed as inhibitors. hit rate 3.4% among 340,000
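Infectious HCV cell culture screen: compound-treated cells (1,000/well, pre-plated 4 h) are infected with HCVcc-Cre at roughly 0.5 moi and grown 44 h. Infection is quantified by luciferase signal after 15 min substrate incubation at room temperature.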
Numbers stand for hits; i = inactive; ? = inconclusive; nt = not tested or not shown; + = active, no number; [ ] = remark or other dose. Unless noted, calls come from the whole dose curve; as a rule, active = well fitted curve in the direction sought with a large enough effect; inconclusive = small, poorly fitted or top-dose-only effect, or another doubt; inactive = no such curve, though single readings can be large; an effect the other way counts as inactive or inconclusive.

SMILES	HCMV antiviral	AmpC no deterg	AmpC detergent	FMDV inh	HCV inhibitor
Cc1cnc(SCc2ccccn2)nc1C1CCCN(C(=O)c2coc3c2C(=O)CCC3)C1 (stereo not given)	nt	nt	nt	i	nt
Cc1onc(-c2ccccc2)c1C(=O)OCC(=O)Nc1ccc(Cl)cc1	i	i	i	i	10µM
COc1ccc(-c2nc3ccccc3n2Cc2ccc(C)cc2)cc1	i	nt	?	i	?
CCCCCc1cc(=O)oc2c(C(CCN(CC)CC)c3ccc(OC)cc3)c(OC)cc(OC)c12 (stereo not given)	-80.6	i	i	i	?
c1ccc2c(c1)c1ccccc1n1c(-c3ccc4c(c3)OCO4)nnc21	i	i	i	25.1µM	?
COc1cc2c(c(OC)c1OC)-c1ccc(OC)c(=O)cc1C(N)CC2 (stereo not given)	-83.2	nt	nt	i	i
CC(C)Oc1ccc(CN=C(N)N=C(N)N)cc1Cl	-74.6	i	i	?	?
CCN1CCN(c2cc(C)c3cc(NC(=S)NCCCN4CCc5ccccc5C4)ccc3n2)CC1	?	i	i	i	8.91µM
CC(=O)N1CCSc2ccc(S(=O)(=O)Nc3cccc(C)c3)cc21	?	i	i	i	14µM
Cc1cc(N2CCN(C)CC2)nc2ccc(NC(=O)c3ccc(C(C)(C)C)cc3)cc12	-106	nt	i	?	nt
CCOC(=O)c1c(NC(=O)CNC2CCCCC2)sc(C)c1C	i	i	i	i	10µM
Cc1cccc(-n2ncc3c(N4CCN(c5ccccc5)CC4)ncnc32)c1	+	nt	i	?	nt
NC(=O)c1cc(-c2ccccc2)sc1NC(=O)CN1CCCCC1	i	i	i	i	12.6µM
O=C(CCCSc1ccccc1)Nc1ccc(Cl)c(S(=O)(=O)N2CCOCC2)c1	i	i	?	25µM	?
Cc1cccc(N2CC(C(=O)NCC3COc4ccccc4O3)CC2=O)c1C (stereo not given)	i	i	?	i	?
COc1ccc2[nH]c3c(c(=O)c2c1)CCCC3	i	nt	nt	i	nt
O=C(Cc1cccs1)N/N=C/c1ccccc1	i	i	i	i	i
CCc1ccccc1NC(=O)CN(c1ccccc1OC)S(=O)(=O)c1ccc(C)cc1	i	nt	i	i	nt
COC(=O)C1=C(C)N(Cc2ccccc2C(F)(F)F)C(=NCc2ccc(C(F)(F)F)cc2)NC1c1cccc(Cl)c1 (stereo not given)	i	nt	nt	nt	nt
CC(=O)Nc1ccc(S(=O)(=O)NCCOc2ccc(Cl)cc2C)cc1	-74	i	i	i	i
Cc1oc2c(c(C)nn2-c2ccccc2)c(=O)c1Cl	i	nt	nt	nt	nt
O=C(Nc1ccccc1)c1ccc(Nc2c([N+](=O)[O-])cc([N+](=O)[O-])c3ccccc23)cc1	-74	i	i	?	?
O=c1[nH]c(=O)n(Cc2ccccc2)c2nc(-c3ccc(Oc4ccc(F)cc4)c([N+](=O)[O-])c3)n(CCO)c12	-63.6	i	i	i	?
Cc1cc(C)c2sc(N(CCN(C)C)C(=O)c3c(F)cccc3F)nc2c1	i	i	i	?	i
Oc1ccc(/C=N/n2c3ccccc3c3ccccc32)cc1	i	i	i	i	10µM
SMILES	HCMV antiviral	AmpC no deterg	AmpC detergent	FMDV inh	HCV inhibitor
COc1cc(Cl)c(C)cc1NC(=O)c1cc(CN2CCOCC2)on1	i	nt	i	i	nt
CC(C)C(NC(=O)c1ccccn1)c1nnc2n1CCN(Cc1ccc3ccccc3c1)CC2 (stereo not given)	nt	nt	nt	i	nt
Cc1ccc(S(=O)(=O)N2CCN(CCc3ccncc3)CC2)cc1	i	i	nt	i	i
Cc1ccc(C(C)C)c(OCCCn2c(=O)oc3ccccc32)c1	i	nt	i	i	nt
Cc1cc(NC(=O)c2ccc3[nH]c(C)c(C)c3c2)ccn1	i	i	i	i	2.5µM
Cc1cc(C)cc(OCC(=O)OCC(=O)NC2CCCCCC2)c1	i	i	i	i	i
COc1ccc(Cn2c(CNC(=O)c3ccc(N(C)C)cc3)nc3cccnc32)cc1	i	nt	i	i	nt
COc1ccc(OC)c(NC(=O)Cn2cc(C#N)c3cc(Br)ccc32)c1	-66	i	i	?	?
Cc1ccc(NC(=O)CCCOc2ccccc2)cc1S(=O)(=O)N1CCOCC1	i	i	i	i	?
COc1cc2c(c(OC)c1OC)-c1ccc(C(=O)O)cc1[C@@H](NC(C)=O)CC2	i	nt	nt	i	nt
CCc1ccc(CNCc2c(C(=O)O)n(Cc3ccc(C)cc3)c3cc(C)ccc23)cc1	-94	nt	i	i	nt
CC(=O)Nc1ccc(S(=O)(=O)NCC2CCC(C(=O)NCCN(CC(C)C)CC(C)C)CC2)cc1 (stereo not given)	i	nt	i	i	nt
O=C(Oc1ccc([N+](=O)[O-])cc1)C1CC(=O)N(c2ccc3c(c2)OCCO3)C1 (stereo not given)	-100.1	i	nt	i	i
CC(=O)N1CCc2cc(S(=O)(=O)NC(C(=O)Nc3nc(C)cs3)C(C)C)ccc21 (stereo not given)	-60.5	i	i	i	i
CCc1ccc(CNC(=O)CCCN2C(=O)c3cccnc3Oc3ccc(Cl)cc32)cc1	i	nt	i	i	nt
Cc1ccc2c(c1)nnn2C1CCN(CC(=O)N2c3ccccc3CC2C)CC1 (stereo not given)	-76	i	i	?	i
CN(C)C(=O)C(Sc1ccc(S(=O)(=O)N2CCCC2)cn1)c1ccccc1 (stereo not given)	i	i	i	i	?
COc1ccc(OC)c(CNS(=O)(=O)c2ccc(-c3cc(C(F)(F)F)on3)s2)c1	-70	nt	i	i	nt
O=C(Nn1c(-c2ccncc2)nc2ccccc2c1=O)c1ccccc1Br	i	i	i	i	i
COC(=O)CNC(c1ccccc1Cl)c1cc(Br)ccc1NS(=O)(=O)c1ccc(C)cc1 (stereo not given)	-70	i	i	i	?
Cc1cccc(Cn2c(SCC(=O)Nc3ccccc3)nc3c2c(=O)[nH]c(=O)n3C)c1	i	i	?	i	25µM
CC(C)C1N(C(N)=S)N=CC1(C)C (stereo not given)	i	i	i	i	i
CCOC(=O)c1c[nH]c2ccc3ccccc3c2c1=O	i	i	i	i	i
COC(=O)C1=C(C)NC(=O)/C1=C\c1cc(C)n(-c2ccccc2C)c1C	i	i	i	i	?
Cc1cc(C)c2c(n1)SCC(=O)N2CC(=O)Nc1cc(F)ccc1F	i	i	?	i	i
CC(=O)C1=NN(c2ccccc2)C(c2cccs2)N1c1ccc(N(C)C)cc1 (stereo not given)	-80	i	?	16µM	?
CC(C)c1ccccc1NC(=O)COC(=O)c1cc([N+](=O)[O-])ccc1N1CCOCC1	i	?	?	?	?
COc1ccccc1N1CCN(S(=O)(=O)c2ccc(-c3cc(C(F)(F)F)on3)s2)CC1	i	nt	i	0.89µM	nt
CC1CCN(S(=O)(=O)c2cc(C(=O)N3CCN(c4ncccn4)CC3)ccc2Br)CC1	-64	i	i	20µM	?

Screening results from PubChem.
